Growth data for 40 molecules are collected here from PubChem BioAssay (NCI).

This is part of a sample that, as a whole, favours compounds with a hit. Of some 83,000 tested, about 20% had one in any assay.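 96-well plates, one dose, 48 hours. Percent growth reported; active if below 10.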 A number with no mark means an inactive call. The source made the active and inactive calls.

The test system of this experiment is NCI-H322M lung. In words: NCI-60 one-dose screen, 48 h (100 = growth as untreated, 0 = no growth, -100 = all killed). Particulars: 10 µM unless noted. The procedure:
Growth inhibition of the NCI-H322M human Non-Small Cell Lung tumor cell line is measured as a screen for anti-cancer activity. Cells are grown in 96 well plates and exposed to the test compound for 48 hours. Compounds are tested at a single concentration, which is 10^-5 M for most compounds. The reported endpoint is percent growth (GI% or GIPRCNT), where numbers from 0 - 100% represent growth inhibition, and numbers from -100% - 0 represent cell death. For example, a value of 40 represents 60% growth inhibition. A value of 0 means no net growth occurred over the course of the experiment. A value of -40 indicates 40% of cells at the beginning of the experiment died by the end of the experiment. A value of -100 means all cells are dead at the end of the experiment.
NCI-60 Human Tumor Cell Lines Screen was performed using the standard one-dose NCI protocol, which is described in more detail at https://dtp.cancer.gov/discovery_development/nci-60/default.htm.
Compounds with GIPRCNT values below 10 were considered active. Activity score was based on GIPRCNT using the following formula: […]
Score is 0 for GIPRCNT values of 100 or above, 50 for GIPRCNT values of 0, and 100 for GIPRCNT values of -100.
Consider `C[C@H](Nc1nc(NCCc2ccccc2)nc2ccccc12)c1ccccc1`, for which the growth was -55.9% (active).
Turning to `COc1ccc2[nH]cc(-c3cc(N)n4nc(-c5cn(C)c6ccccc56)cc4n3)c2c1`, the growth is -97.2% (active).
The value for `CC12CC[C@@H]3[C@]4(C)COC(c5cn[nH]c5-c5ccc(Cl)cc5)O[C@@H]4CC[C@@]3(C)[C@@H]1CC(C1=CCOC1=O)O2` (stereo not given in full) was 58.2%.
The value for `COc1ccc(N2N=C(c3ccc4c(c3)OCO4)CC2c2cccc(NC(=O)CCCNS(=O)(=O)c3ccc(F)cc3)c2)cc1` (stereo not given) was 76.1%.
As to `CN1CCN(c2ccc(C(=O)/C=C/c3ccc(Br)cc3)cc2)CC1`, the growth was 62.8%.
As to `N/C(=N\c1nc2ccccc2s1)NC(=O)Nc1ccc(Cl)cc1Cl`, the growth was -51.3% (active).
The value for `C[C@H]1CN(C(=O)c2ccc3c(NNC(=O)c4ccncn4)nc4cc(F)c(F)cc4n23)CCN1` was 32.2%.
As for `O=C(c1ccccc1)c1ccc2nc(-c3cccc(Cl)c3)[nH]c2c1`, the growth is 105%.
The value for `CC(=O)Nc1ccc(-n2cnc3ccc(-c4ccc(O)cc4)cc32)cc1` was 44%.
With `Cc1cc(C)n(-c2ccc3nnc(-c4ccccc4)n3n2)n1`, the growth is 110%.
With `O=C(/C=C/c1ccc(-c2ccccc2)cc1)c1nc2ccccc2n1Cc1ccc(Br)cc1`, the growth is 72.4%.
As to `Cc1ccc(C(=O)CSc2nc3ccc(C)cc3c(=O)n2-c2ccc(F)cc2)cc1`, the growth is 60%.
The value for `Cn1cc(NC(=O)c2cc(NC(=O)c3ccc(C#Cc4ccccc4)cc3)cn2C)cc1C(=O)NCCCN1CCOCC1` was 81%; that for `Cc1cc(=O)oc2cc(OCCCOc3ccc(/C=C/C(=O)Nc4ccccc4N)cc3)ccc12` was 54.7%.
The value for `CCCSc1nc(NCCc2c[nH]c3ccccc23)c(C#N)c(-c2ccccc2)n1` was 93.5%.
The value for `COc1ccc(-c2nc(SC(C)C)nc(NCCc3c[nH]c4ccccc34)c2C#N)cc1` was 87.7%.
`C#CCOc1cc(N(CC)CC)ccc1C(C(=O)NC(C)(C)C)N(C(=O)C1CCc2cc(F)ccc2O1)c1ccccc1F` (stereo not given): the growth is 72.2%.
For the molecule `CC1(C)CC[C@]2(C(=O)O)CC[C@]3(C)C(=CCC4[C@@]5(C)C[C@@H](O)[C@@H]6OC(c7ccccc7F)OC[C@@]6(C)C5CC[C@]43C)C2C1` (stereo not given in full), the growth is 13.5%.
With `CC(C)Sc1nc(NCCc2c[nH]c3ccccc23)c(C#N)c(-c2ccccc2)n1`, the growth was 85.4%.
Turning to `CCC(C)(C)c1ccc(OCCCCCCN2CCN(c3ccncc3)CC2)cc1`, the growth was 47.6%.
Turning to `CCC(C)(C)c1ccc(OCCCCN2CCN(c3ccncc3)CC2)cc1`, the growth was 83.9%.
The value for `CC1(C)CC[C@]2(C(=O)O)CC[C@]3(C)C(=CCC4[C@@]5(C)C[C@@H](O)[C@@H]6OC(c7ccco7)OC[C@@]6(C)C5CC[C@]43C)C2C1` (stereo not given in full) was 30.1%.
Take `O=C(Cn1nc(-c2ccccc2)ccc1=O)N/N=C/c1ccc(N2CCOCC2)cc1`: the growth is 106%.
`COc1ccc(Cc2nn(CC(=O)N/N=C/c3ccc(F)cc3)c(=O)c3c(C)noc23)cc1`: the growth is 37.1%.
As for `N#Cc1c(-c2ccc(Cl)cc2)nc2n[nH]c(-c3ccc(Cl)cc3)c2c1-c1ccc(C(F)(F)F)cc1`, the growth is 10.2%.
Take `COc1cc(C2CC(c3cc(OC)c(OC)c(OC)c3)=NN2c2ccccc2)ccc1OCc1ccc(C)cc1` (stereo not given): the growth is 102%.
For the molecule `COc1cccc(-c2c(C#N)c(-c3ccc(Cl)cc3)nc3n[nH]c(-c4ccc(Cl)cc4)c23)c1`, the growth is 82.8%.
`COc1ccc(NC(=O)[C@H](CO)NC(=O)OC(C)(C)C)cc1C(=O)Nc1cccc(C2CC(=O)c3c(cc(OC)c(OC)c3OC)O2)c1` (stereo not given in full): the growth was 81.1%.
For the molecule `CC(C)c1sc(NC(=O)c2cc(NC(=O)c3cc(NC(=O)c4nccn4C)cn3C)cn2C)nc1C(=O)NCCCN(C)C`, the growth is 95.6%.
`COc1ccc(C(=O)/C=C/c2ccc(OCc3ccccc3)c(OC)c2)cc1OC`: the growth was 15.7%.
The value for `Cc1ccc2c(N)c(C(=O)Nc3ccc(-c4ccccc4)cc3)sc2n1` was 73.8%; that for `COc1ccc(/C=N/NC(=O)Cn2nc(Cc3ccc(OC)cc3)c3onc(C)c3c2=O)cc1` was 59%.
As for `CN(C)CCCNC(=O)c1cc(NC(=O)c2cc(NC(=O)c3ccc(/C=C/c4ccccc4)cc3)cn2C)cn1C`, the growth was 73.4%.
For the molecule `Cc1ccccc1[C@H]1C(C(=O)c2ccc(Cl)cc2)C2(N[C@@H]1c1ccccc1)C(=O)Nc1ccc(Br)cc12` (stereo not given in full), the growth was 39.4%.
Regarding `COc1ccc(NC(=O)c2sc3nc(C(C)C)ccc3c2N)cc1`, the growth was 69.5%.
With `O=C(Cn1c2c(sc1=O)[C@H]1[C@@H](O)[C@@H](O)[C@H](O)[C@@H]1CS2)N1CCOCC1`, the growth was 107%.
The value for `CCN(CC)c1ccnc(CNCCSC(c2ccccc2)(c2ccccc2)c2ccc(C)cc2)c1` was -10.4% (active).
Regarding `CN(C)c1ccnc(CNCCSC2(c3ccc(C(F)(F)F)cc3)c3ccccc3CCc3ccccc32)c1`, the growth was 8.82% (active).
In the case of `CN(C)c1nc(NCCNS(=O)(=O)c2ccc(C(=O)/C=C/c3ccc(F)cc3)cc2)nc(Nc2ccc(F)cc2)n1`, the growth is -22.6% (active).
Regarding `CCOC(=O)c1ccc(Nc2nc(NN)nc(-c3ccc(F)cc3)c2C#N)cc1`, the growth is 109%.
